Data published in the supplement of paper PMC7411640.
Structures can show the parent of a compound that is named as a salt.

Test system: MDA-MB-468
Test: phospho-S6 immunofluorescence (DAPI-normalised), per-plate z-score; higher = higher phospho-S6 signal (less pathway suppression)
Settings: co-treatment: GDC0941 450 nM; 24 h
Procedure: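 GPCR-targeted compound library (MedChemExpress HY-L006) tested on MDA-MB-468 PTEN-null TNBC cells in 384-well plates at 0.1, 1 or 10 uM, combined with vehicle, GDC0941 450 nM or lapatinib 1 uM, for 24 h. Phospho-S6 (S240/244) immunofluorescence normalised to DAPI and expressed as a per-plate z-score; values are the mean of biological triplicates.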

| SMILES | phospho-S6 immunofluorescence (z-score) |
| --- | --- |
| CC(C)c1noc(N2CCC(COc3ccc(-c4ccc(S(C)(=O)=O)cc4)nc3)CC2)n1 (compound 10 µM) | -2.9 |
| CCCc1nc(C(C)(C)O)c(C(=O)O)n1Cc1ccc(-c2ccccc2-c2nnn[nH]2)cc1 [Olmesartan] (compound 10 µM) | 0.13 |
| c1ccc2c(CC3=NCCN3)cccc2c1 [Naphazoline (hydrochloride)] (compound 10 µM) | -0.78 |
| COc1cc2nc(N3CCN(C(=O)C4COc5ccccc5O4)CC3)nc(N)c2cc1OC (stereo not drawn) [Doxazosin (mesylate)] (compound 10 µM) | -3.46 |
| C[C@H](NC(=O)c1cc(Cl)ccc1Oc1ccc(F)cc1)c1ccc(C(=O)O)cc1 (compound 10 µM) | -0.64 |
| CCOC(=O)N[C@@H]1CC[C@@H]2[C@@H](C1)C[C@H]1C(=O)O[C@H](C)[C@H]1[C@H]2/C=C/c1ccc(-c2cccc(F)c2)cn1 [Vorapaxar] (compound 10 µM) | -5.92 |
| CN1CCC(=C2c3ccccc3CCc3sccc32)CC1 [Pizotifen] (compound 10 µM) | 0.35 |
| CC(C)NCC(O)COc1ccc(CCOCC2CC2)cc1 (stereo not drawn) [Betaxolol] (compound 10 µM) | 0.15 |
| CN1CCC(=C2c3ccccc3C=Cc3ccccc32)CC1 [Cyproheptadine (hydrochloride sesquihydrate)] (compound 10 µM) | 0.49 |
| Nc1nc2c(cnn2CCc2ccccc2)c2nc(-c3ccco3)nn12 (compound 10 µM) | -0.2 |
| Cc1ccc(OCC(O)C(C)NC(C)C)c2c1CCC2 (stereo not drawn) [ICI 118,551 (hydrochloride)] (compound 10 µM) | 1.2 |
| CN(C)CCC=C1c2ccccc2C=Cc2ccccc21 [Cyclobenzaprine (hydrochloride)] (compound 10 µM) | 0.8 |
| Cn1c(SCC(=O)N2CCC[C@H]2C(=O)Nc2ccccc2-c2ccccc2)nc2ccccc21 (compound 10 µM) | 0.08 |
| COc1cc(C(C)=O)ccc1OCCCN1CCC(c2noc3cc(F)ccc23)CC1 [Iloperidone] (compound 10 µM) | 0.52 |
| Nc1nc(N)nc(-c2cc(Cl)ccc2Cl)n1 [Irsogladine] (compound 10 µM) | -0.7 |
| Cc1ccccc1N1CCN(CCc2nnc3n2CCCC3)CC1 [Dapiprazole (hydrochloride)] (compound 10 µM) | 0.31 |
| CCc1cc2c(cc1CC)CC(NC[C@H](O)c1ccc(O)c3[nH]c(=O)ccc13)C2 [Indacaterol (maleate)] (compound 10 µM) | -0.81 |
| CNCC(O)c1ccc(O)c(O)c1 (racemic) [DL-Epinephrine] (compound 10 µM) | 1.29 |
| Cc1cc(NC(=O)NCCN2CCC(O)(Cc3ccccc3)CC2)c2ccccc2n1 [Palosuran] (compound 10 µM) | -1.78 |
| CCCCc1oc2ccc(NS(C)(=O)=O)cc2c1C(=O)c1ccc(OCCCN(CCCC)CCCC)cc1 [Dronedarone] (compound 10 µM) | -3.7 |
| CC[C@H](C)[C@H](NC(=O)[C@H](Cc1ccc(O)cc1)NC(=O)[C@@H]1CCCN1C(=O)[C@@H](NC(=O)[C@@H](N)CCCCN)[C@@H](C)CC)C(=O)N[C@@H](CC(C)C)C(=O)O [Neuromedin N] (compound 10 µM) | 0.27 |
| COc1cc2c(cc1OC)-c1cc3ccc4c(c3c[n+]1CC2)OCO4 [Epiberberine (chloride)] (compound 10 µM) | -0.39 |
| NC(=O)[C@@H]1CCCC[C@@H]1C(=O)Nc1ccc(Cl)c(Cl)c1 (compound 10 µM) | 0.33 |
| O=C1CC2(CCCC2)CC(=O)N1CCCCN1CCN(c2ncccn2)CC1 [Buspirone (hydrochloride)] (compound 10 µM) | 0.3 |
| NCCc1c[nH]cn1 [Histamine (phosphate)] (compound 10 µM) | -0.41 |
| O=C(C[S+]([O-])Cc1ccco1)NC/C=C\COc1cc(CN2CCCCC2)ccn1 (stereo not drawn) [Lafutidine] (compound 10 µM) | -0.67 |
| O=C(N[C@H]1CCN(C(=O)c2cc(C(F)(F)F)cc(C(F)(F)F)c2)[C@H](Cc2ccc(Cl)cc2)C1)c1ccnc2ccccc12 (compound 10 µM) | -1.97 |
| CN1CCN2c3ccccc3Cc3ccccc3C2C1 (stereo not drawn) [Mianserin (hydrochloride)] (compound 10 µM) | 1 |
